Measurements as given in PubChem BioAssay (NCATS).
Inconclusive results are not listed. Activity calls are given as the source filed them. Calls follow the shape of the dose curve; as a rule, active = well fitted inhibition curve with a large enough effect; inconclusive = small, poorly fitted or top-dose-only effect; inactive = flat fitted curve, though single readings scatter.

Test system: CP203
Experiment: qHTS profiling for inhibitors of Plasmodium falciparum proliferation (AID 504749); also: nearly all actives have a fitted effect of over 60% in size;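 as to activity, negative = inhibition: 0% = DMSO vehicle and full inhibition = artemisinin control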
Settings: P. falciparum in erythrocytes, SYBR Green DNA, 72 h; series mostly up to 28.7 µM; activity, negative = inhibition: at the top concentration
In short: (§1)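 Parasite proliferation within erythrocytes, 72 h exposure. Endpoint: SYBR Green I fluorescence after overnight lysis at room temperature. Controls: 0.29 uM artemisinin, DMSO.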
Potency is read from the fitted curve at half-maximal effect.

Row | Structure (SMILES) | Potency | activity, negative = inhibition
1 | N=C(N)c1ccc(OCCCCCOc2ccc(C(=N)N)cc2)cc1 | 953 nM (active) | –
2 | OC(Cn1cncn1)(Cn1cncn1)c1ccc(F)cc1F | – | -3.28% (inactive)
3 | CCOC(=O)c1ccc(OC(=O)CCCCCN=C(N)N)cc1 | – | -6.74% [at 12.8 µM] (inactive)
4 | CN(CCOc1ccc(CC2SC(=O)NC2=O)cc1)c1ccccn1 (configuration not stated) | – | 3.2% (inactive)
5 | CC(C)(C#N)c1cc(Cn2cncn2)cc(C(C)(C)C#N)c1 | – | 3.42% (inactive)
6 | N[C@@H](Cc1ccc(O)c(O)c1)C(=O)O | – | 12.6% (inactive)
7 | NC(=O)c1cccnc1 | – | -0.454% (inactive)
8 | COc1nc(N)nc2c1ncn2[C@@H]1O[C@H](CO)[C@@H](O)[C@@H]1O | – | -2.63% (inactive)
9 | S=P(N1CC1)(N1CC1)N1CC1 | – | 1.02% (inactive)
10 | CN1CCN(c2c(F)cc3c(=O)c(C(=O)O)cn(CCF)c3c2F)CC1 | – | 2.52% (inactive)
11 | COc1ccc(-c2ccc3cc(C(=O)O)ccc3c2)cc1C12CC3CC(CC(C3)C1)C2 | – | 1.45% (inactive)
12 | Cc1nnc(NS(=O)(=O)c2ccc(N)cc2)s1 | – | 0.947% (inactive)
13 | Cc1ccnc2c1NC(=O)c1cccnc1N2C1CC1 | – | 6.74% (inactive)
14 | Nc1[nH]c(=O)ncc1F | – | 0.043% [at 12.8 µM] (inactive)
15 | NC(N)=NC(N)=NCCc1ccccc1 | inactive | –
16 | Nc1nc(N)nc(-c2cc(Cl)ccc2Cl)n1 | – | 4.07% (inactive)
17 | Cc1cccc(Nc2ccncc2S(=O)(=O)NC(=O)NC(C)C)c1 | – | 6.33% [at 12.8 µM] (inactive)
18 | O=P(O)(O)C(O)(Cc1cccnc1)P(=O)(O)O | – | -9.19% (inactive)
19 | CCOCC(O)COc1ccc(NC(=O)CC[S+](C)C)cc1 (configuration not stated) | – | -1.8% (inactive)
20 | Cc1cccc(N(C)C(=S)Oc2ccc3ccccc3c2)c1 | – | -0.16% [at 12.8 µM] (inactive)
21 | CN(C)CCc1c[nH]c2ccc(CS(=O)(=O)N3CCCC3)cc12 | – | 1.78% (inactive)
22 | N[C@@H](C(=O)N[C@@H]1C(=O)N2C(C(=O)O)=C(Cl)CS[C@H]12)c1ccccc1 | – | -0.875% (inactive)
23 | COC(=O)Nc1nc2ccc(Sc3ccccc3)cc2[nH]1 | – | -5.58% [at 12.8 µM] (inactive)
24 | Cc1noc(NS(=O)(=O)c2ccc(N)cc2)c1C | – | 0.387% (inactive)
25 | CC(C)NCC(O)c1ccc(NS(C)(=O)=O)cc1 (configuration not stated) | inactive | –
26 | Nc1ccc(S(=O)(=O)Nc2ccccn2)cc1 | – | 6.03% [at 12.8 µM] (inactive)
27 | C[C@]12C=CC(=O)C=C1CC[C@@H]1[C@@H]2C(=O)C[C@@]2(C)[C@H]1CC[C@]2(O)C(=O)CO | – | -0.841% (inactive)
28 | CC(=O)Oc1ccccc1C(=O)Nc1ncc([N+](=O)[O-])s1 | – | -2.77% (inactive)
29 | NCCCC(O)(P(=O)(O)O)P(=O)(O)O | – | 7.51% (inactive)

Test system: CP211
Experiment: as above
Settings: P. falciparum in erythrocytes, SYBR Green DNA, 72 h; series mostly up to 28.7 µM; activity, negative = inhibition: at the top concentration
In short: as §1

Row | Structure (SMILES) | Potency | activity, negative = inhibition
30 | N=C(N)c1ccc(OCCCCCOc2ccc(C(=N)N)cc2)cc1 | 849 nM (active) | –
31 | OC(Cn1cncn1)(Cn1cncn1)c1ccc(F)cc1F | – | 2.9% (inactive)
32 | CCOC(=O)c1ccc(OC(=O)CCCCCN=C(N)N)cc1 | – | -0.324% [at 12.8 µM] (inactive)
33 | CN(CCOc1ccc(CC2SC(=O)NC2=O)cc1)c1ccccn1 (configuration not stated) | – | 4.89% (inactive)
34 | CC(C)(C#N)c1cc(Cn2cncn2)cc(C(C)(C)C#N)c1 | – | -0.483% (inactive)
35 | N[C@@H](Cc1ccc(O)c(O)c1)C(=O)O | – | -0.154% (inactive)
36 | NC(=O)c1cccnc1 | – | 0.488% (inactive)
37 | COc1nc(N)nc2c1ncn2[C@@H]1O[C@H](CO)[C@@H](O)[C@@H]1O | – | -0.508% (inactive)
38 | S=P(N1CC1)(N1CC1)N1CC1 | – | -0.418% (inactive)
39 | CN1CCN(c2c(F)cc3c(=O)c(C(=O)O)cn(CCF)c3c2F)CC1 | – | -1.52% (inactive)
40 | COc1ccc(-c2ccc3cc(C(=O)O)ccc3c2)cc1C12CC3CC(CC(C3)C1)C2 | – | -0.934% (inactive)
41 | Cc1nnc(NS(=O)(=O)c2ccc(N)cc2)s1 | – | 5.36% (inactive)
42 | Cc1ccnc2c1NC(=O)c1cccnc1N2C1CC1 | – | 9.17% (inactive)
43 | Nc1[nH]c(=O)ncc1F | – | 2.24% [at 12.8 µM] (inactive)
44 | NC(N)=NC(N)=NCCc1ccccc1 | inactive | –
45 | Nc1nc(N)nc(-c2cc(Cl)ccc2Cl)n1 | – | -2.4% (inactive)
46 | Cc1cccc(Nc2ccncc2S(=O)(=O)NC(=O)NC(C)C)c1 | – | -9.59% [at 12.8 µM] (inactive)
47 | O=P(O)(O)C(O)(Cc1cccnc1)P(=O)(O)O | – | 10.9% (inactive)
48 | CCOCC(O)COc1ccc(NC(=O)CC[S+](C)C)cc1 (configuration not stated) | – | -11.5% (inactive)
49 | Cc1cccc(N(C)C(=S)Oc2ccc3ccccc3c2)c1 | – | 0.191% [at 12.8 µM] (inactive)
50 | CN(C)CCc1c[nH]c2ccc(CS(=O)(=O)N3CCCC3)cc12 | – | -3.84% (inactive)
51 | N[C@@H](C(=O)N[C@@H]1C(=O)N2C(C(=O)O)=C(Cl)CS[C@H]12)c1ccccc1 | – | -4.98% (inactive)
52 | COC(=O)Nc1nc2ccc(Sc3ccccc3)cc2[nH]1 | – | -0.418% [at 12.8 µM] (inactive)
53 | Cc1noc(NS(=O)(=O)c2ccc(N)cc2)c1C | – | 1.37% (inactive)
54 | CC(C)NCC(O)c1ccc(NS(C)(=O)=O)cc1 (configuration not stated) | inactive | –
55 | Nc1ccc(S(=O)(=O)Nc2ccccn2)cc1 | – | -1.81% [at 12.8 µM] (inactive)
56 | C[C@]12C=CC(=O)C=C1CC[C@@H]1[C@@H]2C(=O)C[C@@]2(C)[C@H]1CC[C@]2(O)C(=O)CO | – | 8.74% (inactive)
57 | CC(=O)Oc1ccccc1C(=O)Nc1ncc([N+](=O)[O-])s1 | – | -2.48% (inactive)
58 | NCCCC(O)(P(=O)(O)O)P(=O)(O)O | – | -0.0589% (inactive)

Test system: CP215
Experiment: as above
Settings: P. falciparum in erythrocytes, SYBR Green DNA, 72 h; series mostly up to 28.7 µM; activity, negative = inhibition: at the top concentration
In short: as §1

Row | Structure (SMILES) | Potency | activity, negative = inhibition
59 | N=C(N)c1ccc(OCCCCCOc2ccc(C(=N)N)cc2)cc1 | 1.07 µM (active) | –
60 | OC(Cn1cncn1)(Cn1cncn1)c1ccc(F)cc1F | – | -4.11% (inactive)
61 | CCOC(=O)c1ccc(OC(=O)CCCCCN=C(N)N)cc1 | – | 5.75% [at 12.8 µM] (inactive)
62 | CN(CCOc1ccc(CC2SC(=O)NC2=O)cc1)c1ccccn1 (configuration not stated) | – | -0.711% (inactive)
63 | CC(C)(C#N)c1cc(Cn2cncn2)cc(C(C)(C)C#N)c1 | – | 3.53% (inactive)
64 | N[C@@H](Cc1ccc(O)c(O)c1)C(=O)O | – | 17.4% (inactive)
65 | NC(=O)c1cccnc1 | – | 8.14% (inactive)
66 | COc1nc(N)nc2c1ncn2[C@@H]1O[C@H](CO)[C@@H](O)[C@@H]1O | – | 2.73% (inactive)
67 | S=P(N1CC1)(N1CC1)N1CC1 | – | 1.55% (inactive)
68 | CN1CCN(c2c(F)cc3c(=O)c(C(=O)O)cn(CCF)c3c2F)CC1 | – | 2.56% (inactive)
69 | COc1ccc(-c2ccc3cc(C(=O)O)ccc3c2)cc1C12CC3CC(CC(C3)C1)C2 | – | 2.2% (inactive)
70 | Cc1nnc(NS(=O)(=O)c2ccc(N)cc2)s1 | – | 12.8% (inactive)
71 | Cc1ccnc2c1NC(=O)c1cccnc1N2C1CC1 | – | 1.94% (inactive)
72 | Nc1[nH]c(=O)ncc1F | – | 10.6% [at 12.8 µM] (inactive)
73 | NC(N)=NC(N)=NCCc1ccccc1 | inactive | –
74 | Nc1nc(N)nc(-c2cc(Cl)ccc2Cl)n1 | – | -1.22% (inactive)
75 | Cc1cccc(Nc2ccncc2S(=O)(=O)NC(=O)NC(C)C)c1 | – | -0.862% [at 12.8 µM] (inactive)
76 | O=P(O)(O)C(O)(Cc1cccnc1)P(=O)(O)O | – | 5.44% (inactive)
77 | CCOCC(O)COc1ccc(NC(=O)CC[S+](C)C)cc1 (configuration not stated) | – | 3.69% (inactive)
78 | Cc1cccc(N(C)C(=S)Oc2ccc3ccccc3c2)c1 | – | -1.8% [at 12.8 µM] (inactive)
79 | CN(C)CCc1c[nH]c2ccc(CS(=O)(=O)N3CCCC3)cc12 | – | 4.91% (inactive)
80 | N[C@@H](C(=O)N[C@@H]1C(=O)N2C(C(=O)O)=C(Cl)CS[C@H]12)c1ccccc1 | – | 6.98% (inactive)
81 | COC(=O)Nc1nc2ccc(Sc3ccccc3)cc2[nH]1 | – | -0.278% [at 12.8 µM] (inactive)
82 | Cc1noc(NS(=O)(=O)c2ccc(N)cc2)c1C | – | 0.57% (inactive)
83 | CC(C)NCC(O)c1ccc(NS(C)(=O)=O)cc1 (configuration not stated) | inactive | –
84 | Nc1ccc(S(=O)(=O)Nc2ccccn2)cc1 | – | 10% [at 12.8 µM] (inactive)
85 | C[C@]12C=CC(=O)C=C1CC[C@@H]1[C@@H]2C(=O)C[C@@]2(C)[C@H]1CC[C@]2(O)C(=O)CO | – | 0.344% (inactive)
86 | CC(=O)Oc1ccccc1C(=O)Nc1ncc([N+](=O)[O-])s1 | – | 0.041% (inactive)
87 | NCCCC(O)(P(=O)(O)O)P(=O)(O)O | – | 4.88% (inactive)
